Values joined by “and” are separate entries in the source; they are usually repeats but may differ in a detail not shown here. Equal values may be shown once. Records with an inconclusive call do not appear. More than one record can exist for a structure, and the calls need not agree. Active and inactive are the calls of the source. How the source made its calls: active means hit-call score of the fitted dose curve at least 0.9, where 1 is the maximum; inconclusive means response in the unintended direction; inactive means score below 0.9.

Sequence of chimpanzee Androgen Receptor (AR), AR (gene 747460) (O97775 whole entry, looked up): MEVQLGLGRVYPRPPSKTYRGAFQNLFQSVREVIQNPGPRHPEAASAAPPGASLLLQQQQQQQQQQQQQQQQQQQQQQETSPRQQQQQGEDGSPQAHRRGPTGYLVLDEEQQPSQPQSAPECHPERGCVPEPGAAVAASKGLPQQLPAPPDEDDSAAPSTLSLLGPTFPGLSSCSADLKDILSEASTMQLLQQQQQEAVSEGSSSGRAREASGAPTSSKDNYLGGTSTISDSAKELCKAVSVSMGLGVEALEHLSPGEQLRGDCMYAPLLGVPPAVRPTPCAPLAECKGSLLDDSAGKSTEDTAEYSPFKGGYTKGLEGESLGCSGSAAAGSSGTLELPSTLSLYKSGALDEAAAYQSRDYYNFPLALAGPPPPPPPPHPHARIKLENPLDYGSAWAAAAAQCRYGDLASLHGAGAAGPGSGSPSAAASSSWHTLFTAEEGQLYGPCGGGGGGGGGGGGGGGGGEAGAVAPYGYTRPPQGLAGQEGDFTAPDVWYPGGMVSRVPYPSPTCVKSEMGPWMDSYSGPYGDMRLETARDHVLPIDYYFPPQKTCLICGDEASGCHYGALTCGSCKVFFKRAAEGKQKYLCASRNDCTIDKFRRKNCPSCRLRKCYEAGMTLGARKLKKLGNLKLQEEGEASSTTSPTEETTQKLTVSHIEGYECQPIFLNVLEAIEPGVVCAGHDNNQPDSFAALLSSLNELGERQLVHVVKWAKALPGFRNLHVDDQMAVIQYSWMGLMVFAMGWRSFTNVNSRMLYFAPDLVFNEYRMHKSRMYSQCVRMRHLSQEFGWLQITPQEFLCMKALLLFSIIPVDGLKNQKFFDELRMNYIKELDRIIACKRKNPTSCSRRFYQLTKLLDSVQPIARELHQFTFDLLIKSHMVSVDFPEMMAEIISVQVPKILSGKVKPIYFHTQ

For one test, the system named is NCBI gene 100848466. The experiment in a line: NVS_NR_bPR: NovaScreen (NVS) Nuclear Receptor Binding Assay for bovine Progextron Receptor (PR) (AID 2283343).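 Further: actives lower bound radioligand signal below DMSO meaning displacement of the label.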 The procedure, abridged: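 Bovine uterine membrane preparation; radioligand displacement read by scintillation counting 18 h after dosing. Primary screen single concentration, 25 uM, in duplicate; actives followed up in concentration series. Signal loss versus DMSO baseline.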
For the compound `C[C@@H]1C[C@H]2[C@@H]3CCC4=CC(=O)C=C[C@]4(C)[C@@]3(F)[C@@H](O)C[C@]2(C)[C@@]1(O)C(=O)COP(=O)(O)O`, the concentration at half-maximal activity (AC50) was 10.5 µM (active).
The same measure, in the same setting: with `Oc1cc2ccccc2c2ccccc12` the figure was 18 µM (active).
Same read-out and setting: with `C#C[C@]1(O)CC[C@H]2[C@@H]3CCC4=CC(=O)CC[C@@H]4[C@H]3CC[C@@]21C` the figure was 0.0183 µM (active).

Another test concerns the target chimpanzee Androgen Receptor (AR), AR (gene 747460) (UniProt O97775). The experiment in a line: NVS_NR_cAR: NovaScreen (NVS) Nuclear Receptor Binding Assay for chimpanzee Androgen Receptor (AR) (AID 2283346).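 Further: a loss of bound radioligand signal versus DMSO counts as binding.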 The essentials: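 Radioligand binding to chimpanzee AR expressed in Sf9/Sf21 cells, cell-free, measured 72 h after dosing by lysate-based scintillation counting. Loss of signal vs DMSO; initial duplicate screen at 25 uM, actives retested in concentration series.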
As for `OC1CCC(C2CCCCC2)CC1` (configuration not stated), the AC50 is 22.4 µM (active) and the call was inactive.
On to `O=C(O)c1ccccc1C(c1ccc(O)cc1)c1ccc(O)cc1`, for which the outcome was inactive.
Consider `C[C@@H]1C[C@H]2[C@@H]3CCC4=CC(=O)C=C[C@]4(C)[C@@]3(F)[C@@H](O)C[C@]2(C)[C@@]1(O)C(=O)COP(=O)(O)O`, for which the AC50 is 0.0307 µM (active).
For `Oc1cc2ccccc2c2ccccc12`, the AC50 was 10.1 µM (active).
Take `O=C1OC2(c3ccccc31)c1cc(Br)c(O)c(Br)c1Oc1c2cc(Br)c(O)c1Br`: the AC50 was 38.1 µM (active).
The same measure, in the same setting: with `CCC(C)(C)C1CCC(O)CC1` (configuration not stated) the figure was 32.1 µM (active).
Still for that read-out and setting: in the case of `C#C[C@]1(O)CC[C@H]2[C@@H]3CCC4=CC(=O)CC[C@@H]4[C@H]3CC[C@@]21C` it was 5.99 nM (active) and 4.99 nM (active).
For `CCCCC(CC)COC(=O)CCCCC(=O)OCc1ccccc1` (configuration not stated), the result was inactive.

The record behind these values is PubChem BioAssay (EPA / NIEHS).
